{"source": "PubChem BioAssay (NCATS)", "note": "Records with an inconclusive call do not appear. The source made the active and inactive calls. Unless noted, calls come from the whole dose curve; as a rule, active = well fitted curve in the direction sought with a large enough effect; inconclusive = small, poorly fitted or top-dose-only effect, or another doubt; inactive = no such curve, though single readings can be large; an effect the other way counts as inactive or inconclusive. Throughout, for activation: 0% is about no effect. Throughout, for max response: 0% is about no effect.", "data": [{"test_system": "W2", "assay": "qHTS profiling for inhibitors of Plasmodium falciparum proliferation (AID 504749); note: nearly all actives have a fitted effect of over 60% in size; note: potency is the fitted concentration of half-maximal effect;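 for activity, negative = inhibition: 0% = DMSO vehicle and full inhibition = artemisinin control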", "details": "P. falciparum in erythrocytes, SYBR Green DNA, 72 h; series mostly up to 28.7 µM; activity, negative = inhibition: at the top concentration", "in_short": "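P. falciparum-infected erythrocytes (0.3% parasitemia, 2.5% hematocrit final) were exposed to compounds for 72 h at 37 C in 5% CO2, then lysed with SYBR Green buffer overnight at room temperature; parasite DNA fluorescence was normalized to artemisinin and DMSO controls.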", "values": [{"smiles": "CCCCCCCCCCCCCCC[C@H](O)[C@H](N)CO", "activity, negative = inhibition": "-13.8% (inactive)"}, {"smiles": "CN1C2CCC1CC(OC(c1ccccc1)c1ccccc1)C2", "note": "(stereo not given)", "Potency": "1.51 µM (active)"}, {"smiles": "c1ccc(C2CN3CCSC3=N2)cc1", "note": "(stereo not given)", "Potency": "1.51 µM (active)"}, {"smiles": "CC(O)C(O)[C@H]1CNc2nc(N)[nH]c(=O)c2N1", "note": "(stereo not given in full)", "activity, negative = inhibition": "3.45% (inactive)"}, {"smiles": "CC(C)NC[C@H](O)COc1ccc(CC(N)=O)cc1", "activity, negative = inhibition": "15.1% (inactive)"}, {"smiles": "CCCCCCCCCCCCCCCCCCOC[C@H](COP(=O)([O-])OCC[N+](C)(C)C)OC", "activity, negative = inhibition": "3.27% (inactive)"}]}, {"test_system": "not listed separately", "assay": "qHTS assay to identify inhibitors of the type 1 interferon - major histocompatibility complex class I in skeletal muscle: Counter screen cell viability and HiBit confirmation (AID 1347412); note: nearly all actives have a fitted effect of over 60% in size; note: potency is the fitted concentration of half-maximal effect; for activity change, negative = inhibition: % is set by controls: 0 for no effect and ±100 for the full control effect", "details": "iHSKM muscle cells + IFN-b, HiBiT or CellTiter-Glo, 24 h; HiBiT", "in_short": "(§1)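 CRISPR HLA-B*08:01-HiBit immortalized human myoblasts (C25cl48) stimulated with 4 ng/ml IFN-beta and compounds (12-point 1:3, top 46 uM final) for 24 h at 37 C. Duplicate plates read by HiBit lytic luminescence or CellTiter Glo ATP.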", "values": [{"smiles": "O=C1Cc2c([nH]c3ccc(Br)cc23)-c2ccccc2N1", "Potency": "15.7 µM (active)"}, {"smiles": "O=c1[nH]c2cc(Cl)ccc2c(O)c1-c1ccc(Oc2ccccc2)cc1", "Potency": "5.57 µM (active)"}, {"smiles": "CC[n+]1c(/C=C/C=C2/N(C)c3ccccc3C2(C)C)sc2ccccc21", "Potency": "7.01 µM (active)"}, {"smiles": "Brc1c(Br)c(Br)c2[nH]cnc2c1Br", "Potency": "14 µM (active)"}, {"smiles": "C=C1C(=O)O[C@@H]2[C@H]3O[C@]3(C)CCC=C(C)CC[C@@H]12", "Potency": "8.83 µM (active)"}]}, {"test_system": "not listed separately", "assay": "qHTS assay to identify inhibitors of the type 1 interferon - major histocompatibility complex class I in skeletal muscle: Counter screen cell viability and HiBit confirmation (AID 1347412)", "details": "iHSKM muscle cells + IFN-b, HiBiT or CellTiter-Glo, 24 h; Viability; at 45.9 µM (top of the series)", "in_short": "as §1", "values": [{"smiles": "O=C1Cc2c([nH]c3ccc(Br)cc23)-c2ccccc2N1", "activity change, negative = inhibition": "-21.6% (inactive)"}, {"smiles": "O=c1[nH]c2cc(Cl)ccc2c(O)c1-c1ccc(Oc2ccccc2)cc1", "activity change, negative = inhibition": "-0.671% (inactive)"}, {"smiles": "Brc1c(Br)c(Br)c2[nH]cnc2c1Br", "activity change, negative = inhibition": "3.14% (inactive)"}, {"smiles": "C=C1C(=O)O[C@@H]2[C@H]3O[C@]3(C)CCC=C(C)CC[C@@H]12", "activity change, negative = inhibition": "52.5% (inactive)"}]}, {"molecular_target": "Nuclear receptor subfamily 1 group I member 2 (Rattus norvegicus) (UniProt Q9R1A7)", "sequence (Q9R1A7 whole entry, looked up)": "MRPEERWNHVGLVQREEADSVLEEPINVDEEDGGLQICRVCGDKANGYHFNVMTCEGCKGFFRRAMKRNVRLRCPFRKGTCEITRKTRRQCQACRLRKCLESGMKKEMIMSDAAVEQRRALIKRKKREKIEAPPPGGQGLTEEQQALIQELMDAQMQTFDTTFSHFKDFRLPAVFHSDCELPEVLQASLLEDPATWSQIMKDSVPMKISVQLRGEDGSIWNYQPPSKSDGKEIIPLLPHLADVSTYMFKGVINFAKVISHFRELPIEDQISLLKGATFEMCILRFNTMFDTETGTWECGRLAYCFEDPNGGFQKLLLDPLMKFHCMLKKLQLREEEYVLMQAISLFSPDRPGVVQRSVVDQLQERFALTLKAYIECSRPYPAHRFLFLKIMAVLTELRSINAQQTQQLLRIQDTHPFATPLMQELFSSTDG", "assay": "qHTS assay for small molecule activators of the rat pregnane X receptor (rPXR) signaling pathway (AID 651751; call rule not given here)", "details": "rPXR reporter cells, luciferase (One-Glo), 24 h", "values": [{"smiles": "CCCCCCCCCCCCCCSCC(=O)O", "max response": "5.54% (inactive)"}, {"smiles": "CCCc1c(OCCCOc2ccc(OCC(=O)O)cc2)ccc(C(C)=O)c1O", "max response": "-1.22% (inactive)"}, {"smiles": "CC(=O)C(C)=O", "max response": "-4.56% (inactive)"}, {"smiles": "NC(=O)c1ccccc1", "max response": "-1.26% (inactive)"}, {"smiles": "CCCc1c(-c2ccc(O)cc2)nn(-c2ccc(O)cc2)c1-c1ccc(O)cc1", "max response": "-3.52% (inactive)"}, {"smiles": "C/C(=C\\c1ccc(C(=O)O)cc1)c1ccc2c(c1)C(C)(C)CCC2(C)C", "max response": "1.8% (inactive)"}]}, {"test_system": "not listed separately", "assay": "qHTS assay for small molecule activators of the human pregnane X receptor (PXR) signaling pathway (AID 720659; call rule not given here)", "details": "DPX-2 HepG2 CYP3A4-luciferase, 24 h; series mostly up to 92.3 µM; activation: at the top concentration", "values": [{"smiles": "CCCCCCCCCCCCCCSCC(=O)O", "activation": "22.5% (inactive)"}, {"smiles": "CC(=O)C(C)=O", "activation": "-7.51% (inactive)"}, {"smiles": "NC(=O)c1ccccc1", "activation": "-5.78% (inactive)"}, {"smiles": "CCCc1c(-c2ccc(O)cc2)nn(-c2ccc(O)cc2)c1-c1ccc(O)cc1", "activation": "24.4% (inactive)"}]}]}
